Experiment in all cases: DAPPL (digital affinity profiling via proximity ligation, sequencing); 10 mM Tris-HCl pH 7.5, 50 mM NaCl, 1 mM DTT, 4% glycerol, room temperature, 30 min; GST-TFs on glutathione beads, 16-mer random dsDNA library, 0.1% formaldehyde crosslink after washing; high values mean tight binding
One test has as its target T1, FLI1 (Homo sapiens, UniProt Q01543 1-452).
T1 sequence: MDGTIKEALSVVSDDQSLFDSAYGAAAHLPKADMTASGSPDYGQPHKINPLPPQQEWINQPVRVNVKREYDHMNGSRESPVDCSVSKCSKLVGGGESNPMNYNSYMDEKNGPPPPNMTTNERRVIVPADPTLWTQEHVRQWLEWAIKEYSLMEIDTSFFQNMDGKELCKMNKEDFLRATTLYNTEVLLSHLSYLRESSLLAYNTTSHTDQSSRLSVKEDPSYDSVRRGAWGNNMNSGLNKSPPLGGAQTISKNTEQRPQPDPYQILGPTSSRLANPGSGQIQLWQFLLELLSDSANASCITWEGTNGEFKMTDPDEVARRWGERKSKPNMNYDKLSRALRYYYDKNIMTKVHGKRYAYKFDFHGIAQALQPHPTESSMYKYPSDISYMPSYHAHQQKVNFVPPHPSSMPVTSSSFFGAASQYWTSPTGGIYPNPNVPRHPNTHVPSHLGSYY
Particulars: protein: recombinant; tags: N-terminal GST; dsDNA, one strand shown. The method, boiled down: (§1)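 Binding signal is each hexamer's read frequency for a factor divided by its frequency in the tag-only sample. The factors were GST-fused human transcription factors from yeast, captured on glutathione beads, DNA-barcoded and pooled with that sample. Pools were incubated with 200 nmole of a random double-stranded 16-mer DNA library in Tris/NaCl/DTT/glycerol buffer at room temperature for 30 min, then washed, crosslinked with 0.1% formaldehyde, proximity-ligated with BsaI/T4 ligase (1 h, 37 °C), PCR-amplified and sequenced on an Illumina NextSeq500.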

The next test addresses T2, ELK1 (Homo sapiens, UniProt P19419 1-428).
T2 sequence: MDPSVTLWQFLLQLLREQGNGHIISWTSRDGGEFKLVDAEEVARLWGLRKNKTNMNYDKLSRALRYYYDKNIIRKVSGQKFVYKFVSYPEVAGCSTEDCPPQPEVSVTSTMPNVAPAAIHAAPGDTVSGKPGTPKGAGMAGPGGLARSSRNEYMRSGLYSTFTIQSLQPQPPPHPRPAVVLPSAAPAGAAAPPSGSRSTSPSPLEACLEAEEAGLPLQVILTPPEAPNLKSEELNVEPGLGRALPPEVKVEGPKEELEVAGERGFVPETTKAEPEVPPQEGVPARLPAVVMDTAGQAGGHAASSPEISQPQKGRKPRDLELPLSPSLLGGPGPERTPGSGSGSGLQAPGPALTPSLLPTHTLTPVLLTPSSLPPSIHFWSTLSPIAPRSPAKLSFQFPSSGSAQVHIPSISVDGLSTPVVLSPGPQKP
The note with it: protein: recombinant; tags: N-terminal GST; dsDNA, one strand shown. An outline of the steps:
as §1

The target of the next test is T3, GABPA (Homo sapiens, UniProt Q06546 1-454).
T3 sequence: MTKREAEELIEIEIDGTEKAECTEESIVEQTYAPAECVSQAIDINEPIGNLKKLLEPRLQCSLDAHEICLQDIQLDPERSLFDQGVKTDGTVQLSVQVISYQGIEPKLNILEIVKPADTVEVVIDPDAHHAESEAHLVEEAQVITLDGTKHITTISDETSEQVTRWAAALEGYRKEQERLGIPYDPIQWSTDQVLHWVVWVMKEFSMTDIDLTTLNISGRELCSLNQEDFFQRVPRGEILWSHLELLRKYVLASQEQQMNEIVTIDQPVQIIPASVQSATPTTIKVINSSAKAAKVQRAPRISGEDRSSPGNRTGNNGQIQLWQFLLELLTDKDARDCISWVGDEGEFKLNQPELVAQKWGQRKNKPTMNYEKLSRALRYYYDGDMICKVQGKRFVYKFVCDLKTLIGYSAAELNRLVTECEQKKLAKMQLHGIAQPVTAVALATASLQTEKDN
Particulars: protein: recombinant; tags: N-terminal GST; dsDNA, one strand shown. The method, boiled down: as §1

The target in the next test is T4, ERG (Homo sapiens, UniProt P11308 1-479).
T4 sequence: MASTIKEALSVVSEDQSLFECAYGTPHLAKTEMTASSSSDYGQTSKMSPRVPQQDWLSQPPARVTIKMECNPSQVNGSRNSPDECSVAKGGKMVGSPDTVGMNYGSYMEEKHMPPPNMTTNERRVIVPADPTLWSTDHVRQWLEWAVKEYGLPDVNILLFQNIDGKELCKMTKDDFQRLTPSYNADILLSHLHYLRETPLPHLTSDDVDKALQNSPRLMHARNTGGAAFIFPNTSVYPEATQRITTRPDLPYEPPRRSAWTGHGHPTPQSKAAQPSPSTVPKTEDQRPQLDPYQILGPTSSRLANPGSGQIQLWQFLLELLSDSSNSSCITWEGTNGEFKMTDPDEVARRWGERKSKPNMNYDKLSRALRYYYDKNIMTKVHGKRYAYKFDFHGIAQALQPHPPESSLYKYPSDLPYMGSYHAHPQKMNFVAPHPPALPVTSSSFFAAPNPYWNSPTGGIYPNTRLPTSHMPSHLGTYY
The note with it: protein: recombinant; tags: N-terminal GST; dsDNA, one strand shown. The method, boiled down: as §1

Another test concerns the target ELF1 (Homo sapiens, UniProt P32519 1-619). Particulars: protein: recombinant; tags: N-terminal GST; dsDNA, one strand shown. An outline of the steps:
as §1

A further test has as its target T5, EHF (Homo sapiens, UniProt Q9NZC4 1-300).
T5 sequence: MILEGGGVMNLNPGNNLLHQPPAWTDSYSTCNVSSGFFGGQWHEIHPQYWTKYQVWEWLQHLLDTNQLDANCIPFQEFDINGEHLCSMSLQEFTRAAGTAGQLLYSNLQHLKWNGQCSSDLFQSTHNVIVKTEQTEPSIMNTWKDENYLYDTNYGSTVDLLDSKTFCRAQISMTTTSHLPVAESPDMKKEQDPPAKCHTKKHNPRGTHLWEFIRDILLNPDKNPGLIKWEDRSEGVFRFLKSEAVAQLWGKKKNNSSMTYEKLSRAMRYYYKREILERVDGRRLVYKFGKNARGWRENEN
The note with it: protein: recombinant; tags: N-terminal GST; dsDNA, one strand shown. An outline of the steps: as §1

For a further test, the target named is SPI1 (Homo sapiens, UniProt P17947 1-270). The note with it: protein: recombinant; tags: N-terminal GST; dsDNA, one strand shown. The method, boiled down: as §1
For another test, the target named is SPIB (Homo sapiens, UniProt Q01892 1-262). Particulars: protein: recombinant; tags: N-terminal GST; dsDNA, one strand shown. An outline of the steps: as §1
For a further test, the target named is T6, ELK3 (Homo sapiens, UniProt P41970 1-407).
T6 sequence: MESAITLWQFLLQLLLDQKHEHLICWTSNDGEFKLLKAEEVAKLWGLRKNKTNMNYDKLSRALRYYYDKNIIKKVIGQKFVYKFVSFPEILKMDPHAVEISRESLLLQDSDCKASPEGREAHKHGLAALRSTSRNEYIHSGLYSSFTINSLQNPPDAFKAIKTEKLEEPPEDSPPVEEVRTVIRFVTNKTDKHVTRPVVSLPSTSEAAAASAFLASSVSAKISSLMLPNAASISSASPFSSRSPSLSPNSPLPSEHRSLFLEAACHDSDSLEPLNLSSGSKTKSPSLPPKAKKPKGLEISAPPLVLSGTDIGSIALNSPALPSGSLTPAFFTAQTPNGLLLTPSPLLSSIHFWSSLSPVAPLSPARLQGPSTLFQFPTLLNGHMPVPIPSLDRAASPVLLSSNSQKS
Particulars: protein: recombinant; tags: N-terminal GST; dsDNA, one strand shown. An outline of the steps:
as §1

In another test the target is T7, FEV (Homo sapiens, UniProt Q99581 1-238).
T7 sequence: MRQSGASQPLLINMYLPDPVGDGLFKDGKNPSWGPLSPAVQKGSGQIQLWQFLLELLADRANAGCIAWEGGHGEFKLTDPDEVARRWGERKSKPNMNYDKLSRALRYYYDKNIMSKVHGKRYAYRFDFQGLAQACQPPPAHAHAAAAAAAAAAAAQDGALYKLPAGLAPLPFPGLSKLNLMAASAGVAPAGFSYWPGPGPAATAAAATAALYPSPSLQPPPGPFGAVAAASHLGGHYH
Particulars: protein: recombinant; tags: N-terminal GST; dsDNA, one strand shown. The method, boiled down:
as §1

In another test the target is ETV5 (Homo sapiens, UniProt P41161 1-510). The note with it: protein: recombinant; tags: N-terminal GST; dsDNA, one strand shown. The method, boiled down:
as §1

A further test has as its target HSF1 (Homo sapiens, UniProt Q00613 1-529). Particulars: protein: recombinant; tags: N-terminal GST; chain copies: 3; dsDNA, one strand shown. The method, boiled down: as §1
For another test, the target named is T8, SPIC (Homo sapiens, UniProt Q8N5J4 1-248).
T8 sequence: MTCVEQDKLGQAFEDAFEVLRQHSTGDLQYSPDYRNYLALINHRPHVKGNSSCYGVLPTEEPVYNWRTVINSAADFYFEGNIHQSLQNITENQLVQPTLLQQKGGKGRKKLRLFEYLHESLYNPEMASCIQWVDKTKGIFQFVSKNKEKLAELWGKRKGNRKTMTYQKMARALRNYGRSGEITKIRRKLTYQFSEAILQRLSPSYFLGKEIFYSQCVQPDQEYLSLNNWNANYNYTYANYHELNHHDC
The note with it: protein: recombinant; tags: N-terminal GST; dsDNA, one strand shown. An outline of the steps:
as §1

In a further test the target is ELF4 (Homo sapiens, UniProt Q99607 1-663). Particulars: protein: recombinant; tags: N-terminal GST; dsDNA, one strand shown. The method, boiled down:
as §1

Another test concerns the target T9, ELK4 (Homo sapiens, UniProt P28324-2 1-405).
T9 sequence: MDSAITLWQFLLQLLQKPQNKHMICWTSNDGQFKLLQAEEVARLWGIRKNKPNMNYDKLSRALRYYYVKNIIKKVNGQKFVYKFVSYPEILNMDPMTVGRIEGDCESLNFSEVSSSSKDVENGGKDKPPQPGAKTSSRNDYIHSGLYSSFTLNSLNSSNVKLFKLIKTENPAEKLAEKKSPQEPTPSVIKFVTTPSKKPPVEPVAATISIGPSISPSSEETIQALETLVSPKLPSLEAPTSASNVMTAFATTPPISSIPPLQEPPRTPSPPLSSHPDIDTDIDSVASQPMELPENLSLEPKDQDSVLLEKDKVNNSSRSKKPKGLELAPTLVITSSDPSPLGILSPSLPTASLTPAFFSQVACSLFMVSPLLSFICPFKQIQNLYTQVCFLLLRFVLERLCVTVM
The note with it: protein: recombinant; tags: N-terminal GST; dsDNA, one strand shown. An outline of the steps:
as §1

Another test has as its target T10, ETV2 (Homo sapiens, UniProt O00321 1-342).
T10 sequence: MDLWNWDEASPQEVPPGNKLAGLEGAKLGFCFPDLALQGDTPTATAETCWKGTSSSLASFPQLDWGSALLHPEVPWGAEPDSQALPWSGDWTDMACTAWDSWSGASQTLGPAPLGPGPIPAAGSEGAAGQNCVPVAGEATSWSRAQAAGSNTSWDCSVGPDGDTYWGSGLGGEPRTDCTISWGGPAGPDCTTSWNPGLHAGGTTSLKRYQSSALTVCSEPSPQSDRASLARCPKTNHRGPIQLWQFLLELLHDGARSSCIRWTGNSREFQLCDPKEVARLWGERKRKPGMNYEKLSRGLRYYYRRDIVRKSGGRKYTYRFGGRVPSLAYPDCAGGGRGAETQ
Particulars: protein: recombinant; tags: N-terminal GST; dsDNA, one strand shown. An outline of the steps: as §1

The target of the next test is T11, ELF3 (Homo sapiens, UniProt P78545 1-371).
T11 sequence: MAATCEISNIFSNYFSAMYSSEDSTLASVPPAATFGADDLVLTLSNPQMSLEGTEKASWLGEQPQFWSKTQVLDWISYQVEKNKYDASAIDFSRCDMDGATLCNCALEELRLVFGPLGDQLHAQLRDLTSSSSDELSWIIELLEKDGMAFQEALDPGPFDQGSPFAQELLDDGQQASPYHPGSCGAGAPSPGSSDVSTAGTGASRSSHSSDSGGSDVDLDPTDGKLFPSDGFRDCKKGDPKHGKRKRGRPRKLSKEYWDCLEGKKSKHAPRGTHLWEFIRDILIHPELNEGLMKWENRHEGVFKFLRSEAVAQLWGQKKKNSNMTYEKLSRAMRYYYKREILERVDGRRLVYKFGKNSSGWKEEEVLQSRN
The note with it: protein: recombinant; tags: N-terminal GST; dsDNA, one strand shown. The method, boiled down: as §1

A further test addresses CRX (Homo sapiens, UniProt O43186 1-299). Particulars: protein: recombinant; tags: N-terminal GST; dsDNA, one strand shown. The method, boiled down:
as §1

The next test concerns the target ETV1 (Homo sapiens, UniProt P50549 1-477). Particulars: protein: recombinant; tags: N-terminal GST; dsDNA, one strand shown. The method, boiled down:
as §1

From PMC7862700, “An all-to-all approach to the identification of sequence-specific readers for epigenetic DNA modifications on cytosine” come the findings set out here.

Sequence of ELF1 (P32519 whole entry): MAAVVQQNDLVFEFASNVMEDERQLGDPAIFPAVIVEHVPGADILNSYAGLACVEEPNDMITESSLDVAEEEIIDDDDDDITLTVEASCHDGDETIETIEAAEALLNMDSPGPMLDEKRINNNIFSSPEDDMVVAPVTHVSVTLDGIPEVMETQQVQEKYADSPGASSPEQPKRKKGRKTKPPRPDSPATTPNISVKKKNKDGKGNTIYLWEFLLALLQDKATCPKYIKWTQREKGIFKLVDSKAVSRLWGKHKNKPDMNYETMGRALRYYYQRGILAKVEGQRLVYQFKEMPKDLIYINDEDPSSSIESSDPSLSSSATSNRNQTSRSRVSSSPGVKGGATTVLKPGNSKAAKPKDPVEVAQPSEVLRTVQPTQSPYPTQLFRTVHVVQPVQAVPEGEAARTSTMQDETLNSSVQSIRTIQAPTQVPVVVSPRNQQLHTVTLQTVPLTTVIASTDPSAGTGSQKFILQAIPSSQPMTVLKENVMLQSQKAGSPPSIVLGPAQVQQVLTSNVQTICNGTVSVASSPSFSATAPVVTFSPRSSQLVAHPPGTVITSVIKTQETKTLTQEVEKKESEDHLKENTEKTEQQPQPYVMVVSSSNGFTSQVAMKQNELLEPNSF
Sequence of SPIB (Q01892 whole entry): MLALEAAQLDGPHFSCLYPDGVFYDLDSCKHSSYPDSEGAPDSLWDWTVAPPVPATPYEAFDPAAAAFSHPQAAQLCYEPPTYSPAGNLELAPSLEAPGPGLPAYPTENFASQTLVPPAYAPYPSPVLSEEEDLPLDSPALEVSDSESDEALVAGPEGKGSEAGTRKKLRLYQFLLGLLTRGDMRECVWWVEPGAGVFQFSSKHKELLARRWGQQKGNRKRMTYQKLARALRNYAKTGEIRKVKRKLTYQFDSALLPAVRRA
Sequence of HSF1 (Q00613 whole entry): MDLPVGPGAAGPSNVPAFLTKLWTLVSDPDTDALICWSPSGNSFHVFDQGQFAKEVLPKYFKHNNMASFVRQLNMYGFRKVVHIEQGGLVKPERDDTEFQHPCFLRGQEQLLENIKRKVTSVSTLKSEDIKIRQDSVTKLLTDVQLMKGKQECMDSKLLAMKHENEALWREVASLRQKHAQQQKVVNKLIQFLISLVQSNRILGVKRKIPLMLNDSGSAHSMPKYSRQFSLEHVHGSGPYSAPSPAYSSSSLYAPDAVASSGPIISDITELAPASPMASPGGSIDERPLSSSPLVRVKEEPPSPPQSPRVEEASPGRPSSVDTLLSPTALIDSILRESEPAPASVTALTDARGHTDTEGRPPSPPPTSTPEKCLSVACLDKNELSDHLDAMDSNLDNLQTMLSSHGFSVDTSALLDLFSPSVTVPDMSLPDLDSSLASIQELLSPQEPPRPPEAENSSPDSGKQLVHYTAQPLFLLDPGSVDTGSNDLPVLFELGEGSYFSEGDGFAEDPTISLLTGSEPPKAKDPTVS
Sequence of ETV5 (P41161 whole entry): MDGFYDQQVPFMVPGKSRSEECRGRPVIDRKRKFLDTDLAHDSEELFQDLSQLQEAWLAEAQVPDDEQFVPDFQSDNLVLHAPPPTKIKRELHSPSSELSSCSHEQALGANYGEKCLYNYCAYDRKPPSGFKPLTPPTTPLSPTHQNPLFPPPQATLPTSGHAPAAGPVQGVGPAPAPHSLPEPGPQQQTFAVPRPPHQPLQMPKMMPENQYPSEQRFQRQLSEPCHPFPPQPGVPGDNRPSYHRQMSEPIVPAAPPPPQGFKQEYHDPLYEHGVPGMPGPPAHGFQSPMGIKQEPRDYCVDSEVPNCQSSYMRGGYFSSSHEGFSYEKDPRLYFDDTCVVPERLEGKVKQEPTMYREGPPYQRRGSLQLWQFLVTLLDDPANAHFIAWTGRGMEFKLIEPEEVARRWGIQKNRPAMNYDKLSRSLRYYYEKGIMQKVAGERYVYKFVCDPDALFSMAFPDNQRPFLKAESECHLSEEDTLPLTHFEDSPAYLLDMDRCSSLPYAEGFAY
Sequence of ETV1 (P50549 whole entry): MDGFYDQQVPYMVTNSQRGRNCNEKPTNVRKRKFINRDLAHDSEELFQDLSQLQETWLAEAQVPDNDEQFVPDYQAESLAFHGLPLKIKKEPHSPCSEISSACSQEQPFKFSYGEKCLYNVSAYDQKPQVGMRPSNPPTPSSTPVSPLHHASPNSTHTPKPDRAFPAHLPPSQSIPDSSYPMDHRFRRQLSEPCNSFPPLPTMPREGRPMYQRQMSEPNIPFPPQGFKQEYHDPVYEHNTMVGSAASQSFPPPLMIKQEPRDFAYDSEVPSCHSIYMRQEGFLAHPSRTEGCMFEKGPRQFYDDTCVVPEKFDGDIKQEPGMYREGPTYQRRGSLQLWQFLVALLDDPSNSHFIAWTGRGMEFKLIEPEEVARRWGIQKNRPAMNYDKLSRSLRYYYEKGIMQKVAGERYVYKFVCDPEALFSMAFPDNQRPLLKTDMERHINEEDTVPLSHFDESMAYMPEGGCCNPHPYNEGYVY
Sequence of ELF4 (Q99607 whole entry): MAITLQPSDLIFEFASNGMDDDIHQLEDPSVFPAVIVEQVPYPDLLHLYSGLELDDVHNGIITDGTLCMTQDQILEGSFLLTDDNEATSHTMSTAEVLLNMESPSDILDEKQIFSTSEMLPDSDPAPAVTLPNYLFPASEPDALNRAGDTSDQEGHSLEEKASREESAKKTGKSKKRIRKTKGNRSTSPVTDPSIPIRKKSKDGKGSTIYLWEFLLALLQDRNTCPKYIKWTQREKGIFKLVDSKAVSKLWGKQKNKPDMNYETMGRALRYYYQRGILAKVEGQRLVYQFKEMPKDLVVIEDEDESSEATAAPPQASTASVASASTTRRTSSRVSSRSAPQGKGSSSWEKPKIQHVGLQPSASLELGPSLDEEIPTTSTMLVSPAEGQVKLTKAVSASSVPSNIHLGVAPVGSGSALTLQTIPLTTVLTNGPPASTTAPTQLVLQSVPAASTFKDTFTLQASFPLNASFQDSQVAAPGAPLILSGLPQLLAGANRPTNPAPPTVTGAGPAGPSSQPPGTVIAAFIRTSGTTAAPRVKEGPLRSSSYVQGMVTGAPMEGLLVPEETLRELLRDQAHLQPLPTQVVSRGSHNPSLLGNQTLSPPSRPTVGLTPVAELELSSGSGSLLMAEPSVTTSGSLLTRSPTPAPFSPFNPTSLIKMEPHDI
Sequence of CRX (O43186 whole entry): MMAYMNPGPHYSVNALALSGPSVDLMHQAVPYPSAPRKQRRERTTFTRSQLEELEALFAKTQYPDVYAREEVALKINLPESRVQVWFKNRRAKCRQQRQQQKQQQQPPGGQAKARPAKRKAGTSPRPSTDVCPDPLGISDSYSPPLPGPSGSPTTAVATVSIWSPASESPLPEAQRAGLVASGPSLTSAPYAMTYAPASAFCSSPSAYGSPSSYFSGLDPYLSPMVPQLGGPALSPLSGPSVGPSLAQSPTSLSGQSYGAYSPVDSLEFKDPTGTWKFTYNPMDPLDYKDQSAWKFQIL

For TTTGTC, the binding signal was 1.35 fold enrichment (6-mer frequency, TF over GST control) in the test with FLI1; 1.21 fold enrichment (6-mer frequency, TF over GST control) with ELK1; 1.19 fold enrichment (6-mer frequency, TF over GST control) in the test with GABPA; 1.19 fold enrichment (6-mer frequency, TF over GST control) with ERG; 1.26 fold enrichment (6-mer frequency, TF over GST control) with ELF1; 1.24 fold enrichment (6-mer frequency, TF over GST control) in the test with EHF. The binding signal in the test with SPI1 is 1.23 fold enrichment (6-mer frequency, TF over GST control); with SPIB, 1.16 fold enrichment (6-mer frequency, TF over GST control); with ELK3, 1.18 fold enrichment (6-mer frequency, TF over GST control); in the test with FEV, 1.19 fold enrichment (6-mer frequency, TF over GST control); in the test with ETV5 it was 1.15 fold enrichment (6-mer frequency, TF over GST control); with HSF1 it was 1.11 fold enrichment (6-mer frequency, TF over GST control). The binding signal with SPIC is 1.16 fold enrichment (6-mer frequency, TF over GST control); with ELF4, 1.18 fold enrichment (6-mer frequency, TF over GST control); with ELK4, 1.23 fold enrichment (6-mer frequency, TF over GST control); with ETV2, 1.16 fold enrichment (6-mer frequency, TF over GST control); in the test with ELF3, 1.27 fold enrichment (6-mer frequency, TF over GST control); in the test with CRX it was 1.29 fold enrichment (6-mer frequency, TF over GST control). For the same sequence, in the test with ETV1, the binding signal is 1.14 fold enrichment (6-mer frequency, TF over GST control).
